Data reported in PubChem BioAssay AID623996 (NMMLSC, 2012).
Potency and affinity values are given separately. The source made the active and inactive calls.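 How the source made its calls: active means fitted concentration giving half the maximal Nile Red retention below 100 µM; inactive means the rest.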

The compounds below were run against Multidrug resistance protein CDR1 (Candida albicans) (UniProt P43071) (assay: Candida albicans Cdr1 pump inhibition curves – singleplex, Cherry Pick2 set, dose response (AID 623996)). Settings: S. cerevisiae AD/CaCDR1, Nile Red efflux inhibition, flow cytometry; series mostly up to 100 µM.
Sequence of Multidrug resistance protein CDR1 (Candida albicans) (P43071 whole entry, looked up): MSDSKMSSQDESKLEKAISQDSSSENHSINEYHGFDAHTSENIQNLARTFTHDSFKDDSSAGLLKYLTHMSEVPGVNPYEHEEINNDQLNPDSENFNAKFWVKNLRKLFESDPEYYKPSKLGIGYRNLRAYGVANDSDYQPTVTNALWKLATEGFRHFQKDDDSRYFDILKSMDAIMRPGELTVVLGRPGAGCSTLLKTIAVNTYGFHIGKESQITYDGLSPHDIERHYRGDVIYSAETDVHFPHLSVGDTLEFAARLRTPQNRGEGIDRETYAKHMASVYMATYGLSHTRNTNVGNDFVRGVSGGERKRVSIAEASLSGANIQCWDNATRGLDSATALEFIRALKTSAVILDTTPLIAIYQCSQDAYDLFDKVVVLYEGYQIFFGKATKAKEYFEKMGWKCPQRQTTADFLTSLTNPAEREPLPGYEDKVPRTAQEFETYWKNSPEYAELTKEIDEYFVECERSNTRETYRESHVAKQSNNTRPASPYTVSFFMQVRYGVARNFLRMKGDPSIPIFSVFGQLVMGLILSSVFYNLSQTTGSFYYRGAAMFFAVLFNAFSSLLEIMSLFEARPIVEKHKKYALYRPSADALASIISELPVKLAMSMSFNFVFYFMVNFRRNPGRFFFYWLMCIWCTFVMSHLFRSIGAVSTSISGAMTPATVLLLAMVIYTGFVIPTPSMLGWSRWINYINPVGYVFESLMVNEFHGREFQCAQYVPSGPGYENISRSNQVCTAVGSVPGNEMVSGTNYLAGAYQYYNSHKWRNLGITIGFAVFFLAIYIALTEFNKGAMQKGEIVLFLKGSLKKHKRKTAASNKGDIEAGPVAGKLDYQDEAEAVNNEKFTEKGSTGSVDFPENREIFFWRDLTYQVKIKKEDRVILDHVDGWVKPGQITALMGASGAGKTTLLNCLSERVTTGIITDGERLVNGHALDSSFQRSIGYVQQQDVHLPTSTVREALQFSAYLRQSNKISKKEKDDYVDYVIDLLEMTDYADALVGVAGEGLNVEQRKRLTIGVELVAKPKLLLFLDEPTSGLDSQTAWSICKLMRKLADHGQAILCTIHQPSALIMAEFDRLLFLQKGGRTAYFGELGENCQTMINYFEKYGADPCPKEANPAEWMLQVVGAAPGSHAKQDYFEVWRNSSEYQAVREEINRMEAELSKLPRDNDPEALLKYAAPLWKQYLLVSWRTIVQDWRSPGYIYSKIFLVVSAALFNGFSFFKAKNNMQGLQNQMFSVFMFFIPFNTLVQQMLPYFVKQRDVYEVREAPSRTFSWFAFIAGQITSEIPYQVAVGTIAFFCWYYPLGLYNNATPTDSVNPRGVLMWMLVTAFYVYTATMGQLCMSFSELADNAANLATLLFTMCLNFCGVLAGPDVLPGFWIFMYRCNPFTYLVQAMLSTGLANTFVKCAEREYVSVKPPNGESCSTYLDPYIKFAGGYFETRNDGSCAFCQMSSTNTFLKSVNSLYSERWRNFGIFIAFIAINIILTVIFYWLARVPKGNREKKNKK

Row | Structure (SMILES) | outcome
1 | CCC(=O)N1CCN(c2ccc(Cl)cc2NC(=O)c2ccc3c(c2)OCCO3)CC1 | inactive
2 | COc1ccc(-c2sc3ccccc3c2-c2ccc(OCCN(C)C)cc2)cc1 | inactive
3 | COc1cccc(-c2sc3ccc(OC)cc3c2-c2ccc(OCCN3CCOCC3)cc2)c1 | inactive
4 | COc1ccc(-c2c[n+](CC(=O)N3c4ccccc4Sc4ccccc43)c3n2CCC3)cc1 | inactive
5 | COc1ccc(CNC(=O)C(C#N)c2nc3ccccc3nc2N2CCCC2)cc1 (stereo not given) | inactive
6 | Cc1ccc(CN2C(=O)C(CC(C)C)Nc3ncnc(N4CCN(c5ccccc5)CC4)c32)cc1 (stereo not given) | inactive
7 | NS(=O)(=O)c1ccc(N2N=C(c3ccccc3)CC2c2cccc(Br)c2)cc1 (stereo not given) | inactive
8 | N#CC(C(=O)NCc1ccccc1)c1nc2ccccc2nc1N1CCCC1 (stereo not given) | inactive
9 | O=C(NCCc1ccc(Cl)cc1)C1CCC(CNc2nc(=S)[nH]c3ccccc23)CC1 (stereo not given) | inactive
10 | CCCCCCCCCC[N+](C)(C)CC/C=C1/c2ccccc2Sc2ccc(Cl)cc21 | inactive
11 | O=C(Nc1ccccc1)C1=C[C@@H](c2ccc(C(F)(F)F)cc2)C[C@@H](OCCCCO)O1 | inactive
12 | COc1cc(OC)c2ccc(=O)oc2c1C(CCN1CCCCC1)c1ccc(N(C)C)cc1 (stereo not given) | inactive
13 | COc1ccc2nc(NC(=O)c3cccs3)sc2c1 | inactive
14 | Cc1cccc(C2CC(c3ccccc3)=NN2c2ccc(S(N)(=O)=O)cc2)c1 (stereo not given) | inactive
15 | COc1ccc(N2CCN(C(=O)C3CCCN(c4ncnc5c4nc4n5CCCCC4)C3)CC2)cc1 (stereo not given) | inactive
16 | COc1ccc(O)c(C(=O)c2cnc3c(c2)CN(C)C(=O)N3)c1 | inactive
17 | COc1ccc(C(=O)OCCc2ccc(O)cc2)cc1 | inactive
18 | CCO[C@@H]1OC(C(=O)Nc2ccccc2)=C[C@H](c2ccc(Br)cc2)[C@H]1CCCO | inactive
19 | CCCCN1Cc2cc(C(=O)c3cc(OC)ccc3O)cnc2NC1=O | inactive
20 | COc1cc(OC)c2ccc(=O)oc2c1C(CCN1CCCC1)c1ccc(N(C)C)cc1 (stereo not given) | inactive
21 | NC1=NC[C@H](Cc2ccc(O)cc2)N1CCc1cc(C(F)(F)F)cc(C(F)(F)F)c1 | inactive
22 | C[C@H](CO)N1C[C@H](C)[C@@H](CN(C)S(=O)(=O)c2ccccc2)Oc2c(NC(=O)Nc3ccccc3)cccc2C1=O | inactive
23 | OCCN1CCN(CC/C=C2/c3ccccc3Sc3ccc(C(F)(F)F)cc32)CC1 | inactive
24 | O=C(CSc1nnc(Cc2cccs2)n1Cc1ccco1)Nc1cccc(Cl)c1 | inactive
25 | O=C(c1ccoc1)N1CCC2(CC1)Oc1ccc(F)cc1C(=O)C21CC(c2ccc(Cl)cc2)=NO1 (stereo not given) | inactive
26 | Cc1ccc(O)c(C(=O)c2cnc3c(c2)CN(CCC(C)C)C(=O)N3)c1 | inactive
27 | Cc1ccc(N2CCN(C(=O)C3CCCN(c4ncnc5c4nc4n5CCCCC4)C3)CC2)c(C)c1 (stereo not given) | inactive
28 | O=C(c1ccc2c(c1)OCO2)N1CCC2(CC1)Oc1ccc(F)cc1C(=O)C21CC(c2ccc(Cl)cc2)=NO1 (stereo not given) | inactive
29 | COc1ncccc1C(=O)NC1CCCc2c1cnn2-c1cc(C)cc(C)c1 (stereo not given) | inactive
30 | CC(C)C(=O)N1CCC2(CC1)Oc1ccc(F)cc1C(=O)C21CC(c2ccc(Cl)cc2)=NO1 (stereo not given) | inactive
